This is an account of results in PubChem BioAssay (NCI).

Each structure is given as a SMILES string. About 83,000 compounds went through this panel and 20% of them were active in at least one assay; those are over-represented in the sample as a whole.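 Compound tested at a single concentration for 48 hours in 96-well plates; a percent growth value below 10 was scored as active.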 A number with no mark means an inactive call. Activity calls are given as the source filed them.

Test systems include SK-MEL-2 melanoma; EKVX NSCLC; SN12C renal; UO-31 renal; TK-10 renal; ACHN renal; CAKI-1 renal; A498 renal; CCRF-CEM leukemia; MOLT-4 leukemia; SR leukemia; RPMI-8226 leukemia; OVCAR-8 ovarian; OVCAR-5 ovarian; OVCAR-4 ovarian; SK-OV-3 ovarian; IGROV1 ovarian; OVCAR-3 ovarian; NCI/ADR-RES ovarian; HS 578T breast.
What all share (experiment): NCI-60 one-dose screen, 48 h (100 = growth as untreated, 0 = no growth, -100 = all killed)
Holding throughout (details): 10 µM unless noted

On to `C=C(c1ccc(N(C)C)cc1)c1ccc(N(C)C)cc1`, for which the growth was -8.02% (active) in the test on SK-MEL-2 melanoma; 6.55% (active) with EKVX NSCLC; 1.84% (active) with SN12C renal; 28.8% with UO-31 renal; 58.2% with TK-10 renal; 36.1% with ACHN renal. The growth is 22.2% in the test on CAKI-1 renal; 78.8% in the test with A498 renal; -14.1% (active) in the test with CCRF-CEM leukemia; 5.78% (active) with MOLT-4 leukemia; 11.8% in the test on SR leukemia; 7.06% (active) in the test on RPMI-8226 leukemia. Further, the growth was -5.66% (active) in the test on OVCAR-8 ovarian; 16% in the test with OVCAR-5 ovarian; 48.9% in the test on OVCAR-4 ovarian; 27.4% with SK-OV-3 ovarian; 25.4% in the test on IGROV1 ovarian; -33% (active) in the test with OVCAR-3 ovarian. Moreover, the growth with NCI/ADR-RES ovarian was -35.5% (active).
Turning to `CC(=O)CSc1ncnc2nc[nH]c12`, the growth was 95% with SK-MEL-2 melanoma; 95.4% in the test with EKVX NSCLC; 96.9% in the test on SN12C renal; 88.1% in the test on UO-31 renal; 88.8% in the test on TK-10 renal; 93% with ACHN renal. The growth is 80.9% in the test on CAKI-1 renal; 66.1% with A498 renal; 89.3% with CCRF-CEM leukemia; 87.4% with MOLT-4 leukemia; 87.8% in the test on SR leukemia; 76.6% with RPMI-8226 leukemia. Further, the growth with OVCAR-8 ovarian is 99.2%; in the test with OVCAR-5 ovarian, 95.8%; in the test on OVCAR-4 ovarian, 66.9%; in the test on OVCAR-3 ovarian, 91.5%; in the test with HS 578T breast, 116%; in the test on NCI/ADR-RES ovarian it was 101%.
On to `CC(=O)N(C(C)=O)c1ccc(C)cc1`, for which the growth in the test on SK-MEL-2 melanoma was 106%; in the test on EKVX NSCLC, 92.6%; with SN12C renal, 96.1%; in the test with UO-31 renal, 92.4%; with TK-10 renal it was 99.1%; with ACHN renal, 112%. Also, the growth with CAKI-1 renal was 92.7%; with A498 renal, 119%; in the test with CCRF-CEM leukemia, 106%; with MOLT-4 leukemia, 93.9%; in the test with RPMI-8226 leukemia, 115%; in the test with OVCAR-8 ovarian, 101%. In addition, the growth in the test with OVCAR-5 ovarian was 94.2%; in the test with OVCAR-4 ovarian, 101%; with SK-OV-3 ovarian it was 109%; in the test with IGROV1 ovarian it was 109%; in the test on OVCAR-3 ovarian, 112%; with HS 578T breast, 110%. In addition, in the test on NCI/ADR-RES ovarian, the growth was 96.6%.
In the case of `CCOC(=O)c1ccc(NC(=O)Nc2nccs2)cc1`, the growth in the test with SK-MEL-2 melanoma was -38.4% (active); with EKVX NSCLC, 55.5%; with SN12C renal, 24.7%; with UO-31 renal, 14.8%; in the test on TK-10 renal it was 31.6%; in the test on ACHN renal it was 9.97% (active). Moreover, the growth in the test with CAKI-1 renal is 22.2%; in the test on A498 renal, 7.68% (active); with CCRF-CEM leukemia, -0.276% (active); with MOLT-4 leukemia, -2.7% (active); in the test on RPMI-8226 leukemia, 6.43% (active); with OVCAR-8 ovarian, 8.24% (active). Also, the growth with OVCAR-5 ovarian was 25.9%; in the test with OVCAR-4 ovarian it was 16.7%; in the test on SK-OV-3 ovarian it was 10.8%; in the test on IGROV1 ovarian, -16.2% (active); with OVCAR-3 ovarian it was -48.8% (active); with HS 578T breast, 48.4%. Also, the growth with NCI/ADR-RES ovarian was -6.67% (active).
Turning to `ClCc1cccc2c(CCl)cccc12`, the growth with SK-MEL-2 melanoma is 84.3%; with EKVX NSCLC, 82.2%; with SN12C renal, 64.5%; in the test on UO-31 renal, 60.4%; in the test with TK-10 renal, 86.8%; in the test with ACHN renal it was 31.5%. Moreover, the growth was 15.2% in the test with CAKI-1 renal; 107% in the test with A498 renal; 29.8% with CCRF-CEM leukemia; 27.7% with MOLT-4 leukemia; 31% in the test on RPMI-8226 leukemia; 63.8% in the test with OVCAR-8 ovarian. Also, the growth with OVCAR-5 ovarian is 114%; in the test with OVCAR-4 ovarian it was 94.4%; with IGROV1 ovarian it was 54.9%; with OVCAR-3 ovarian it was 62.7%; with HS 578T breast it was 98.8%; in the test on NCI/ADR-RES ovarian, 69.2%.
Turning to `O=C(NC(=S)N1CC=CCC1)c1ccccc1`, the growth in the test on SK-MEL-2 melanoma is 84.4%; with EKVX NSCLC, 111%; in the test on SN12C renal, 88.4%; in the test with UO-31 renal, 87%; in the test on TK-10 renal, 94.5%; with ACHN renal it was 94.3%. Further, the growth is 105% with CAKI-1 renal; 93.1% in the test on A498 renal; 121% in the test with CCRF-CEM leukemia; 94.2% in the test with MOLT-4 leukemia; 104% in the test on RPMI-8226 leukemia; 100% with OVCAR-8 ovarian. The growth with OVCAR-5 ovarian is 97.4%; with OVCAR-4 ovarian it was 116%; in the test with SK-OV-3 ovarian, 107%; with IGROV1 ovarian, 122%; in the test on OVCAR-3 ovarian it was 115%; in the test with HS 578T breast, 92.7%. The growth in the test with NCI/ADR-RES ovarian is 108%.
Regarding `CCOc1ccc2c(c1)c(C)cc(C)[n+]2CC`, the growth in the test on SK-MEL-2 melanoma was 97.9%; in the test on EKVX NSCLC, 35.9%; in the test on SN12C renal, 64.6%; in the test on UO-31 renal, 65.9%; in the test on TK-10 renal, 97%; in the test on ACHN renal it was 94.1%. Also, the growth was 86.2% in the test on CAKI-1 renal; 88.9% with A498 renal; 71.2% in the test on CCRF-CEM leukemia; 64.6% in the test with MOLT-4 leukemia; 52.1% in the test with RPMI-8226 leukemia; 62.4% with OVCAR-8 ovarian. The growth in the test with OVCAR-5 ovarian is 98.5%; in the test with OVCAR-4 ovarian, 58.8%; in the test on SK-OV-3 ovarian it was 83.4%; with IGROV1 ovarian it was 82.3%; in the test on OVCAR-3 ovarian, 76.2%; in the test with HS 578T breast, 104%. Moreover, in the test with NCI/ADR-RES ovarian, the growth was 113%.
`CCOC(=O)c1cc(Cl)c(O)c(Cl)c1`: the growth is 106% in the test on SK-MEL-2 melanoma; 109% in the test on EKVX NSCLC; 107% in the test with SN12C renal; 92.3% in the test on UO-31 renal; 108% in the test on TK-10 renal; 103% with ACHN renal. Also, the growth in the test with CAKI-1 renal was 109%; with A498 renal it was 104%; in the test with CCRF-CEM leukemia, 90.8%; in the test with MOLT-4 leukemia it was 89.6%; in the test on RPMI-8226 leukemia it was 101%; with OVCAR-8 ovarian it was 100%. The growth is 108% with OVCAR-5 ovarian; 120% in the test on OVCAR-4 ovarian; 109% with SK-OV-3 ovarian; 96.8% in the test on IGROV1 ovarian; 115% in the test on OVCAR-3 ovarian; 109% with HS 578T breast. For the same compound, the growth in the test with NCI/ADR-RES ovarian is 111%.
In the case of `CCOC(=O)C1(N)CCCCC1`, the growth is 106% in the test with SK-MEL-2 melanoma; 97.5% in the test on EKVX NSCLC; 93.1% in the test with SN12C renal; 79.6% in the test with UO-31 renal; 96.3% with TK-10 renal; 104% in the test on ACHN renal. Besides, the growth in the test with CAKI-1 renal is 88.2%; in the test with A498 renal, 173%; in the test with CCRF-CEM leukemia it was 98.1%; with MOLT-4 leukemia, 107%; with RPMI-8226 leukemia, 110%; in the test with OVCAR-8 ovarian it was 107%. In addition, the growth is 94.6% in the test on OVCAR-5 ovarian; 121% with OVCAR-4 ovarian; 100% in the test on SK-OV-3 ovarian; 85.4% in the test on IGROV1 ovarian; 112% in the test with OVCAR-3 ovarian; 88.6% in the test on HS 578T breast. Also, the growth with NCI/ADR-RES ovarian is 98.7%.
Regarding `O=C1C=C(c2ccccc2)C(O)(c2ccccc2)C1` (configuration not stated), the growth in the test on SK-MEL-2 melanoma was 103%; with EKVX NSCLC, 89.8%; in the test with SN12C renal, 99.7%; with UO-31 renal, 83.5%; in the test on TK-10 renal it was 99.6%; in the test on ACHN renal, 96%. The growth in the test with CAKI-1 renal is 89.9%; in the test with A498 renal, 105%; with CCRF-CEM leukemia it was 100%; in the test on MOLT-4 leukemia, 95.4%; in the test on RPMI-8226 leukemia it was 98.1%; with OVCAR-8 ovarian, 106%. For the same compound, the growth in the test with OVCAR-5 ovarian is 93.6%; in the test on OVCAR-4 ovarian it was 95.7%; with SK-OV-3 ovarian, 101%; in the test on IGROV1 ovarian, 107%; in the test on OVCAR-3 ovarian it was 112%; in the test on HS 578T breast it was 109%. In addition, in the test with NCI/ADR-RES ovarian, the growth was 104%.
`COc1cc(C(=O)N2CCN(c3ccccc3)CC2)c2ccccc2n1`: the growth in the test on SK-MEL-2 melanoma was 3.61% (active); in the test with EKVX NSCLC, 51.6%; in the test on SN12C renal it was 36.8%; in the test on UO-31 renal, 44.9%; in the test with TK-10 renal it was 57.1%; in the test on ACHN renal, 60.6%. Moreover, the growth in the test on CAKI-1 renal is 36.2%; in the test on A498 renal, 32.3%; in the test with CCRF-CEM leukemia it was 29.3%; with MOLT-4 leukemia, 29.9%; with RPMI-8226 leukemia, 35.1%; in the test with OVCAR-8 ovarian it was 14.3%. Moreover, the growth was 39.4% in the test on OVCAR-5 ovarian; 57.5% in the test with OVCAR-4 ovarian; 5.77% (active) in the test with SK-OV-3 ovarian; 17.4% in the test on IGROV1 ovarian; -33.5% (active) with OVCAR-3 ovarian; 27% in the test on HS 578T breast. Moreover, the growth with NCI/ADR-RES ovarian is -43.6% (active).
